# In the supplement of paper PMC3334620:
# Over roughly 33,000 sequences, “E-score (-0.5 to 0.5)” has its median near -0.056; the highest 2% begin near 0.38. What follows is part of a selection rich in the highest values, with near analogues and random picks from the rest.
# Molecular target: Stb4 (UniProt P50104)
# Experiment: PBM E-score (8-mer binding enrichment) (E-score (-0.5 to 0.5)); higher = stronger / more preferred TF binding
# Conditions: protein concentration: 200 nM; construct: GST-DNA-binding domain
# Experimental: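 Universal 'all 10-mer' protein binding microarrays (Agilent AMADID 015681) probed with GST-tagged S. cerevisiae TFs (full-length or DBD) made by in vitro transcription/translation (PURExpress), about 100-200 nM. Bound TF was detected with fluorescent anti-GST. Each ungapped 8-mer (which stands for itself and its reverse complement) is scored by the PBM enrichment score (E-score), a modified Wilcoxon-Mann-Whitney statistic from -0.5 to +0.5, computed with the Universal PBM Analysis Suite. Scale: above 0.35 generally sequence-specific binding.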
# Chain of UniProt P50104 (P50104 whole entry): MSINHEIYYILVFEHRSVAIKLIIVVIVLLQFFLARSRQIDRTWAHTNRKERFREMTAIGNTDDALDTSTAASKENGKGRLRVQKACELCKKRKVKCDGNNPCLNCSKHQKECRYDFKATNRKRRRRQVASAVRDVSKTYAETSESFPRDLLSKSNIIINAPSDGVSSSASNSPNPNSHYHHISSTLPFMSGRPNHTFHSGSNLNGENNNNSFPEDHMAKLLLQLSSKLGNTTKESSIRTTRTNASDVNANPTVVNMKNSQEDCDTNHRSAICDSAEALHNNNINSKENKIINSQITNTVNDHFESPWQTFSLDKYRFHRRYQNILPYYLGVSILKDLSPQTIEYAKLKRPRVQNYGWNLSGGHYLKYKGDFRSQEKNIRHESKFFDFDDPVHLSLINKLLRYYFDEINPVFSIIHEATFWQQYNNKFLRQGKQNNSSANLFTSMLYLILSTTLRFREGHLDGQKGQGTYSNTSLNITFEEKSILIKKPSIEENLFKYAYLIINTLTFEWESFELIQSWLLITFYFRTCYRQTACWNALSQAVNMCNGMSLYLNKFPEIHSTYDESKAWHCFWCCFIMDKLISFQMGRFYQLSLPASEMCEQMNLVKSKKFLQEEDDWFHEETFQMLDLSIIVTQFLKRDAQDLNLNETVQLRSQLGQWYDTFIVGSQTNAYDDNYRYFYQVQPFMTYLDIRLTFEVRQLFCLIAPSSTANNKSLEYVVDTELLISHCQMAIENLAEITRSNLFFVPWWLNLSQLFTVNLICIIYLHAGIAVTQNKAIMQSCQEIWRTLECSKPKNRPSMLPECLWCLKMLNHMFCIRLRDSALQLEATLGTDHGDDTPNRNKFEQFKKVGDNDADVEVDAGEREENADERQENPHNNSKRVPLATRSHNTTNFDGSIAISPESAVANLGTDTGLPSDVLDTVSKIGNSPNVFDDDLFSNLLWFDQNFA
row,Sequence,PBM E-score
1,AATCGGCC,0.191
2,AGTTTGAG,-0.092
3,AACGGAAG,0.284
4,ATTAGTAA,0.076
5,AATGCCGA,0.415
6,CCCCGGAA,0.27
7,ATCGCCCG,0.152
8,CAGCTCGG,0.392
9,GCTTTCAC,-0.148
10,CCCAATGC,-0.17
11,ATGTAGCC,0.136
12,CTCGACAC,-0.144
13,GGATCATA,0.228
14,CCATTGGA,-0.213
15,AACTGTCC,0.0472
16,CATTCTCA,0.0317
17,ATCGGACA,0.196
18,ATCTGACC,0.104
19,GTAACCTA,0.0635
20,CAACCACC,0.0572
21,ACCTCGAA,-0.105
22,TCTCGGAA,0.479
23,ATTCTGCG,-0.0218
24,CGGGTACC,0.312
25,AGATTTAG,-0.0774

row,Sequence,PBM E-score
1,CTCGGGAA,0.462
2,CAACTACG,-0.0502
3,CACGAAAA,-0.0798
4,GCTTCCAA,-0.147
5,ACGGATGC,0.298
6,CGTTCGTA,-0.0524
7,CCATCCGA,0.453
8,CCCGGGTC,0.32
9,CCGAGCCG,0.468
10,CAACTCAA,-0.0984
11,TCCGACGA,0.386
12,ACTCCCGG,0.372
13,AACGACGT,-0.166
14,CTCCGGGC,0.131
15,CAGTTCGG,0.409
16,ATCTCTAA,0.0304
17,CCCCCGAG,0.352
18,CCGGAAGC,0.395
19,GCGTCCGA,0.282
20,ACTCTATC,-0.0391
21,GAATGCGA,0.0718
22,CAGCTCCA,-0.265
23,ACCGAACC,0.336
24,ATACCCAA,-0.0395
25,ACCGGAAA,0.384

row,Sequence,PBM E-score
1,GTTACCGA,0.366
2,GCCCCGGA,0.385
3,AGGGTAAA,0.0281
4,CTCGCGAG,-0.0385
5,TGACTCAA,-0.149
6,AGTCCGGC,0.0945
7,ATTTGAGG,-0.0518
8,CCATCCGC,0.28
9,CCAATATC,0.137
10,ACCCATAG,-0.221
11,AAGCTAGG,0.0266
12,AGATCTAG,-0.255
13,AACCCGGA,0.375
14,ACGAACTA,-0.194
15,CGGAACTA,0.449
16,ATTGGGTG,-0.0143
17,CCAAACAG,-0.345
18,AGCCGGAA,0.395
19,AAAAAGGT,-0.106
20,GATAAGAC,0.0398
21,ACCGGCAA,0.229
22,CATTCGGG,0.343
23,GCGAACGC,-0.0479
24,GTACATCA,-0.00531
25,TCGGCTAA,0.455

row,Sequence,PBM E-score
1,CATTTGTA,-0.106
2,AACTTCGG,0.408
3,CCCGAGCA,0.405
4,GCTTTCAA,-0.0547
5,CGGTCGTA,0.128
6,ACTCGGCA,0.428
7,CGGGTAGA,0.389
8,CGGCCCGA,0.444
9,CGTCCCGA,0.402
10,ACGAAGTC,-0.264
11,GCTGGCAC,-0.224
12,AGGAAGTC,-0.19
13,TTCCCGAA,0.46
14,ACTATCCC,-0.044
15,CTGCTCGC,-0.0171
16,AACCATGT,0.0503
17,TCTGACCA,-0.24
18,CCACCCGA,0.379
19,CGGTAAAA,0.346
20,GATCAGGA,-0.029
21,ACGAGATA,-0.184
22,AGGATACA,-0.261
23,GCGTCGTA,0.0854
24,GCTATAGC,-0.096
25,CAATTTCG,0.0914

row,Sequence,PBM E-score
1,CCCTCGTA,-0.114
2,GCAGGCCC,-0.0954
3,ACACAACC,-0.0108
4,AGATGAAC,-0.0339
5,CAGTTCGA,-0.262
6,AATCGGAG,0.277
7,ATTAGCCA,-0.26
8,ACCCCCGA,0.317
9,AACTCGGT,0.286
10,CGGAACAC,0.367
11,ACCCCTAT,-0.143
12,CTCGGGAC,0.45
13,GATTCGCA,-0.0177
14,CGGCCTGA,0.0862
15,CCGTTCCG,0.431
16,CCGGGTAC,0.375
17,ACGAACGG,0.0948
18,AAGAATAT,0.0558
19,ATTCCCGG,0.372
20,ATTTCCCA,-0.0128
21,TGAGCTAA,-0.15
22,GTGTGAAC,0.0138
23,TTCCACAA,0.0123
24,ATTCGGCC,0.271
25,GCGAGGGA,-0.129

row,Sequence,PBM E-score
1,CTTCCTCA,-0.208
2,GCCCGAGA,0.352
3,CTCGGAAC,0.485
4,CAATGTAA,0.112
5,ATGGGTGG,-0.0789
6,GAACAGGA,-0.0169
7,ACTAGGAC,-0.0716
8,TCTAGCAA,-0.0809
9,ATATAGCC,0.183
10,ACCAATGC,-0.00399
11,CACGCATG,-0.209
12,TATGCCAA,-0.209
13,AAGCTCGC,-0.0388
14,ATCCGATG,0.437
15,CTAACCGA,0.401
16,GACCGCTA,0.0181
17,ACTCCGGA,0.411
18,CCGAGTCA,0.381
19,CGTTGATA,0.0343
20,AAGCGGCA,0.133
21,ACCGAAGG,0.243
22,AGCCGAGC,0.448
23,TCCGCCAA,0.233
24,ACTTCGAG,-0.0152
25,CCTTAGTC,-0.155

row,Sequence,PBM E-score
1,CCCGAAAA,0.428
2,AGTTTCCG,0.437
3,TCCGAACA,0.447
4,ATTGGGGA,-0.245
5,GTCAGGCA,-0.118
6,AGGGTATA,-0.029
7,ATGATCCC,0.157
8,CTAGGAAC,-0.00703
9,GGAAAGTA,0.172
10,CATTCAAA,0.048
11,GATTCAGA,-0.121
12,CTTCCCGC,0.2
13,CCGGGGTA,0.155
14,ACATCCCA,-0.0846
15,CACGAATA,-0.22
16,TGGAACCA,0.0635
17,GTTCTCGA,-0.166
18,CTCACTTC,-0.141
19,ACGGATAT,0.407
20,ACGCCATA,-0.131
21,AGGTCGCC,0.00267
22,CGGAATAA,0.384
